Screens (PubChem BioAssay)
Sampled rows, rich in hits. Any-hit rate of the full collection: about 21%.
HCV inh – inhibitors of hepatitis C virus infection; hit rate 3.4% among 340,000; Huh7.5.1 HCVcc-Cre infection, luciferase reporter, 44 h; Potency, µM (titrated, usually from 41.8 µM), actives largely listed as inhibitors
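Infectious HCV cell culture screen: compound-treated cells (1,000/well, pre-plated 4 h) are infected with HCVcc-Cre at roughly 0.5 moi and grown 44 h. Infection is quantified by luciferase signal after 15 min substrate incubation at room temperature.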
Pf growth 96h – inhibits malaria parasite growth, 96 h | P. falciparum luciferase reporter growth, 96 h | Potency, µM (doses to about 28.7 µM), hits mostly inhibitors | hit rate 6.9% among 320,000
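Two-generation exposure (96 h) targets delayed-death phenotype. Reporter parasites carrying integrated firefly luciferase, in red cells at 2% hematocrit and 0.05% parasitemia final, kept at 37 C, 5% CO2; luminescence loss indicates inhibition.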
AMA1-RON2 inh – disrupts binding of P. falciparum AMA1 to RON2; Potency, µM (highest dose often 58.2 µM), most hits filed as inhibitors; AlphaScreen AMA1-biotinylated RON2 peptide binding; hit rate 0.2% among 360,000; AID 720542; further: nearly all actives have a fitted effect of over 45% in size
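AMA1 (3D7) with his tag at 25 nM final met compounds first, then biotinylated RON2 peptide at 25 nM; detection used donor plus acceptor beads, 10 µg/mL apiece, read by AlphaScreen after 30 min at room temperature.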
Shiga inhibitor – blocks Shiga toxin action in Vero cells; Vero cells, Shiga toxin protein synthesis inhibition reporter; inhibition, % at 38.7 µM; hit rate 9.2% among 290,000; AID 2315; in the data active means inhibition mostly above about 28%, no sharp cut-off; inactive means mostly below about 43%
CHX counter – affects cycloheximide protein synthesis inhibition readout, counter-screen. max response, %. cell reporter, cycloheximide protein synthesis inhibition counterscreen. AID 2314. hit rate 12% among 300,000; in the data active means max response mostly above about 13%, no sharp cut-off; inactive means mostly below about 14%; further: read at 38.3 µM for the half of the compounds with a filed dose
Pf growth 48h – inhibits P. falciparum growth in the first generation, 48 h | P. falciparum luciferase growth in erythrocytes, 48 h | Potency, µM (top dose mostly 28.7 µM), usual class: inhibitors | hit rate 5.9% among 310,000 | AID 504832
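Erythrocytes infected with P. falciparum carrying an integrated firefly luciferase reporter (2% hematocrit, 0.1% parasitemia final) were exposed to compounds in RPMI 1640 with 0.5% Albumax at 37 C, 5% CO2. Growth inhibition was scored as reduced luminescence.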
A number is an active result. Unless noted, the call rests on the fitted dose curve; in most records, active means well fitted curve in the direction sought with a large enough effect; inconclusive means small, poorly fitted or top-dose-only effect, or another doubt; inactive means no such curve, though single readings can be large; an effect the other way counts as inactive or inconclusive.

For COc1cc2c(cc1NC(=O)C(C)OC(=O)C1CC(=O)N(Cc3ccco3)C1)oc1ccccc12 (stereo not drawn) the results were HCV inh 14µM, Pf growth 96h inactive, AMA1-RON2 inh inactive, Shiga inhibitor inactive and CHX counter 38.
`CCN1C(=O)[C@H]2[C@@H](c3ccc(OC)cc3)N[C@]3(CCCN(Cc4ccc(OC)cc4)C3=O)[C@H]2C1=O` gave AMA1-RON2 inh inactive.
For N/C(=N\OC(=O)c1ccc(Br)cc1)c1ccncc1 the results were HCV inh inactive, Pf growth 96h inactive, AMA1-RON2 inh inactive, Shiga inhibitor 51.5, CHX counter 45.3 and Pf growth 48h inactive.
CCOC(=O)c1cc(=O)c2ccc(OCC(=O)Nc3ccc(F)cc3)cc2o1 was read as HCV inh inactive, Pf growth 96h inactive, AMA1-RON2 inh inactive, Shiga inhibitor inactive, CHX counter inactive and Pf growth 48h inactive.
For Cn1c(O)c(/C=N/Nc2ccccc2)c(=O)n(C)c1=O the results were HCV inh inactive, Pf growth 96h inactive, AMA1-RON2 inh inactive, Shiga inhibitor inactive, CHX counter inactive and Pf growth 48h inactive.
C[C@@H]1CN([C@@H](C)CO)S(=O)(=O)c2ccc(C#Cc3cccc(F)c3)cc2O[C@@H]1CN(C)CC1CC1 was read as AMA1-RON2 inh inactive.
For CC(=Nc1ccc(Br)cc1)c1sc2ccccc2c1O the results were HCV inh inconclusive, Pf growth 96h inactive, AMA1-RON2 inh inactive, Shiga inhibitor 111, CHX counter 60 and Pf growth 48h inactive.
`COc1ccc(-n2cc(-c3ccccc3)c3c(=O)[nH]cnc32)cc1` gave HCV inh inactive, Pf growth 96h 10.4µM, AMA1-RON2 inh inconclusive, Shiga inhibitor inactive, CHX counter inactive and Pf growth 48h inactive.
Screening Cc1cc(C)c2cc(C#N)c(SCC(=O)NCc3ccco3)nc2c1 returned HCV inh inconclusive, Pf growth 96h inactive, AMA1-RON2 inh inactive, Shiga inhibitor inactive, CHX counter inactive and Pf growth 48h inactive.
For CCOc1nc(Nc2ccc(OC)c(Cl)c2)nc(N2CCN(c3ccc(OC)cc3)CC2)n1 the results were HCV inh 10µM, Pf growth 96h inconclusive, AMA1-RON2 inh inconclusive, Shiga inhibitor inactive and CHX counter inactive.
`O=C(Nc1cccc(Cl)c1)N1CCSc2cc(Cl)ccc21` gave HCV inh inconclusive, Pf growth 96h 13µM, AMA1-RON2 inh inactive, Shiga inhibitor inactive, CHX counter inactive and Pf growth 48h inconclusive.
For COc1ccc(-c2cc(C(F)(F)F)nc(SCC(=O)NCc3ccco3)n2)cc1OC the results were HCV inh inconclusive, Pf growth 96h inconclusive, AMA1-RON2 inh inactive, Shiga inhibitor inactive, CHX counter inactive and Pf growth 48h inconclusive.
N#Cc1ccccc1CSCCNC(=O)Cc1c(F)cccc1Cl was read as HCV inh inactive, Pf growth 96h inactive, AMA1-RON2 inh inactive, Shiga inhibitor inactive, CHX counter 16.6 and Pf growth 48h inactive.
For COc1cccc(CN2C(=O)c3ccccc3Sc3ccc(C(=O)NCCc4ccc(Cl)cc4)cc32)c1 the results were Shiga inhibitor inactive and CHX counter inactive.
Screening CC(C)(C)NC(=O)COc1ccc(CNCCc2ccccc2)cc1 returned HCV inh inactive, Pf growth 96h inactive, AMA1-RON2 inh inactive, Shiga inhibitor inactive, CHX counter inactive and Pf growth 48h inconclusive.
Screening Cc1cc(Br)c2[nH]cc(CCNC(=O)c3ccco3)c2c1 returned HCV inh 13µM, Pf growth 96h inconclusive, AMA1-RON2 inh inactive, Shiga inhibitor inactive, CHX counter inactive and Pf growth 48h inconclusive.
Screening C=CCOc1ccccc1CN(C(=O)CCl)c1ccc2c(c1)OCO2 returned HCV inh inconclusive, Pf growth 96h 11.7µM, AMA1-RON2 inh inactive, Shiga inhibitor 48.8, CHX counter 16.9 and Pf growth 48h inconclusive.
CC(=O)Nc1cccc(NC(=O)CSc2n[nH]c(-c3ccccc3)n2)c1 was read as HCV inh inconclusive, Pf growth 96h inactive, AMA1-RON2 inh inactive and Pf growth 48h inactive.
`CC(C)CN(C(=O)CN1CCc2ccccc21)c1c(N)n(CC(C)C)c(=O)[nH]c1=O` gave HCV inh inactive, Pf growth 96h inactive, AMA1-RON2 inh inactive, Shiga inhibitor inactive, CHX counter inactive and Pf growth 48h inactive.
For O=C(NCCCn1ccnc1)C(=O)c1c[nH]c2ccccc12 the results were HCV inh inactive, Pf growth 96h inactive, AMA1-RON2 inh inactive, Shiga inhibitor inactive, CHX counter inactive and Pf growth 48h inactive.
Screening CCOc1ccc(-n2c(-c3ccc(Cl)cc3)c[n+]3c2SCC3)cc1 returned HCV inh inactive, Pf growth 96h 0.0465µM, AMA1-RON2 inh inactive, Shiga inhibitor inactive, CHX counter inactive and Pf growth 48h 13.1µM.
For CC(Sc1n[nH]c(-c2cccs2)n1)C(=O)N1CCCC1 (stereo not drawn) the results were HCV inh inactive and AMA1-RON2 inh inactive.
Screening Cc1ncsc1CCC(=O)N1CCCC(C(=O)c2cccc(Cl)c2)C1 (stereo not drawn) returned HCV inh inconclusive, Pf growth 96h inactive, AMA1-RON2 inh inactive, Shiga inhibitor inactive, CHX counter inactive and Pf growth 48h inactive.
For CCN(CCn1cccn1)C(=O)CCc1nnc(-c2ccccc2)o1 the results were HCV inh inactive, Pf growth 96h inconclusive, AMA1-RON2 inh inactive, Shiga inhibitor 57, CHX counter 37 and Pf growth 48h inconclusive.
`CCN(CC)S(=O)(=O)c1ccc(NC(=S)NC(=O)CC(C)C)cc1` gave HCV inh inactive, Pf growth 96h inconclusive, AMA1-RON2 inh inactive, Shiga inhibitor inactive, CHX counter inactive and Pf growth 48h inconclusive.
COc1ccc2c(=O)c(-c3ccc(OC)c(OC)c3)coc2c1 was read as HCV inh inactive, Pf growth 96h inactive, AMA1-RON2 inh inactive, Shiga inhibitor 54, CHX counter 25 and Pf growth 48h inactive.
`Cc1ccc(S(=O)(=O)n2ccc3c2CCCC3=O)cc1` gave HCV inh inactive, Pf growth 96h inactive, AMA1-RON2 inh inactive, Shiga inhibitor inactive, CHX counter inactive and Pf growth 48h inactive.
NNc1nc(-c2ccccc2)nc(-c2ccccc2)c1Br was read as HCV inh inactive and AMA1-RON2 inh inactive.
Screening Cc1cc(OCC(=O)Nc2ccc3c(c2)OCCO3)ccc1Cl returned HCV inh inactive, Pf growth 96h 8.3µM, AMA1-RON2 inh inactive, Shiga inhibitor 107, CHX counter 39 and Pf growth 48h inactive.
Screening CC(=O)NCc1cc(Cl)c2cccnc2c1O returned Pf growth 96h inactive and Pf growth 48h inconclusive.
For COC(=O)c1ccc(S(=O)(=O)NCCSc2nnc3c4ccccc4n(C)c3n2)cc1 the results were HCV inh 10µM, Pf growth 96h inactive, AMA1-RON2 inh inactive, Shiga inhibitor inactive, CHX counter inactive and Pf growth 48h inconclusive.
